Our source for the Percent Effect values is ChEMBL document CHEMBL3988442, “University of Dundee, Small-Polar-MMV Screening Library” (2021).

For some assays here: Potency and affinity values are given separately.

Common to all, as to set-up: scale not given: direction of the effect not stated beside the values
Experiment [1] has as its target Protein translocase subunit SecA (Escherichia coli (strain K12)) (UniProt P10408). The experiment can be described thus: Assay to Identify E. coli SecA ATPase Inhibitors. The experiment is classed as functional. The following applies: 30 µM.
The target of experiment [2] is T1, Ubiquitin-activating enzyme e1, putative (Leishmania donovani (strain BPK282A1)) (UniProt E9BSI1).
T1 sequence (whole entry): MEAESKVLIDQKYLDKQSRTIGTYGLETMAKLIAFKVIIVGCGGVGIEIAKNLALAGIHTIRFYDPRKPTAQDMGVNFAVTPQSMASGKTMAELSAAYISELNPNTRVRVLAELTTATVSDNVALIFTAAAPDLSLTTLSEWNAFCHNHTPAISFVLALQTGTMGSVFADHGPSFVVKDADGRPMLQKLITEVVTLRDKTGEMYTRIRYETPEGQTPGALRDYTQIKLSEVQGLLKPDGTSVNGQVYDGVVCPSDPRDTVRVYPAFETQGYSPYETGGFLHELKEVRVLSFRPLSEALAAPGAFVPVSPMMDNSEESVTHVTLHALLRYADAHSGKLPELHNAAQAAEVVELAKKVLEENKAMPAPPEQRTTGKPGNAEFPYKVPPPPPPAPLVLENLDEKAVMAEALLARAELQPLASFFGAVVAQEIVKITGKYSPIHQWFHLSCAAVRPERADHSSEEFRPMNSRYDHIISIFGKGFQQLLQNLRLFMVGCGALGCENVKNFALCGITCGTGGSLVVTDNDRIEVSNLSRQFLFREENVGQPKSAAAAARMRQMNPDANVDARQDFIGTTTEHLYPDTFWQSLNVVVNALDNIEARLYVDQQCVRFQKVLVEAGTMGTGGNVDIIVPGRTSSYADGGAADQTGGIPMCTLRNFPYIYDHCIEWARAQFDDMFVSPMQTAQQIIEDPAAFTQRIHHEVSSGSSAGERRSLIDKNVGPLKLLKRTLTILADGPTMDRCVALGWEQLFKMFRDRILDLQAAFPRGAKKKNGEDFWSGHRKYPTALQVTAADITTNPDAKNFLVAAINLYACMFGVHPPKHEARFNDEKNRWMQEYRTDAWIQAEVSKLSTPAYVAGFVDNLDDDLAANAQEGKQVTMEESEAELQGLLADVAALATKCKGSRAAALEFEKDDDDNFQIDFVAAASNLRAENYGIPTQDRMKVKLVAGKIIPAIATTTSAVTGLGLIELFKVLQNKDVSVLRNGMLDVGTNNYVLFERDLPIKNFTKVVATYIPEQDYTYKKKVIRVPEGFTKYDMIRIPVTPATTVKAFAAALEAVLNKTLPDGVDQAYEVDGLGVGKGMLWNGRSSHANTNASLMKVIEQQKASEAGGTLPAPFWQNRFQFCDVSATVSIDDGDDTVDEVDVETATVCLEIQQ
Nature of the experiment: Leishmania donovani Ubiquitin Activating Enzyme (LdE1). Type of experiment: functional. The following applies: 30 µM.

The target in experiment [3] is AMP-activated protein kinase, AMPK (Homo sapiens) (UniProt P54646+O43741+P54619+Q9UGJ0+Q9Y478+Q13131+Q9UGI9). Nature of the experiment: AMP-dependent Kinase enzyme assay. An in vitro enzyme assay that detects ADP turnover that is directly proportional to AMPK activity. This uses naive AMPK that is activated during the assay with MK-8722. Type of experiment: functional. The following applies: 30 µM.

Experiment [4] has as its target Sialic acid-binding Ig-like lectin 9 (Homo sapiens) (UniProt Q9Y336). The experiment can be described thus: Hs-Siglec9 ALPHAscreen SOP 20170721. The following applies: 10 µM. On the technique in general: Bead proximity is the source of the signal in Alpha formats.
For the next experiment, the system named is Trypanosoma cruzi. The experiment can be described thus: Trypanosoma cruzi phosphomannomutase and mannose-1-phosphate guanylyltransferase assay. Type of experiment: functional. Particulars: 10 µM.
Experiment [5] concerns the target T2, Arginase-2, mitochondrial (Homo sapiens) (UniProt P78540).
T2 sequence (whole entry): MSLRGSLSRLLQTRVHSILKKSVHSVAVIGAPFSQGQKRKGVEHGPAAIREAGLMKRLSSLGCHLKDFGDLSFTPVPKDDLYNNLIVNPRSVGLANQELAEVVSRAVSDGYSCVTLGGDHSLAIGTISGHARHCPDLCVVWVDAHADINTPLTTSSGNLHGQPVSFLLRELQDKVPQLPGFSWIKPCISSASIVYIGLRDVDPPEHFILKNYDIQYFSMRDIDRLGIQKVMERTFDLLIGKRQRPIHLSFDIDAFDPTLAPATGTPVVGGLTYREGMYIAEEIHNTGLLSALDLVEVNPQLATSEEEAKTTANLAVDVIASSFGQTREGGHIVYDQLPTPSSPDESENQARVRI
The experiment can be described thus: in vitro enzyme assay to detect the production of urea directly proportional to the activity of Arginase II. Note: in the data most compounds retested in dose-response had high values. Type of experiment: functional. Particulars: 33.3 µM.

Experiment [6] has as its target T3, Proteasome subunit beta (Trypanosoma cruzi) (UniProt O96673).
T3 sequence (whole entry): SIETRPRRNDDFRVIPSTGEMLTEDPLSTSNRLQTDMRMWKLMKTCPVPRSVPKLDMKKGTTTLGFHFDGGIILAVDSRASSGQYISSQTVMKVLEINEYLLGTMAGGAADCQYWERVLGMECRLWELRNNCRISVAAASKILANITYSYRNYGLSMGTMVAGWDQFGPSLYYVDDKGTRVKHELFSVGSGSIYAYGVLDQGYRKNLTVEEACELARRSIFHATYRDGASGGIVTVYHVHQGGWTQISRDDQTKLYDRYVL
Nature of the experiment: Trypanosoma cruzi proteasome chymotrypsin-like activity (TcProtChymo) assay. Note: in the data most compounds retested in dose-response had high values. Type of experiment: functional. The following applies: 9.37 µM.

For a further experiment, the species on record is Homo sapiens. Nature of the experiment: To identify inhibition of the IFN signalling (Jak-Stat) pathway via expression of an eGFP reporter gene under the control of an IFN-stimulated response element (ISRE) containing MxA promoter. Type of experiment: functional. The following applies: 30 µM. For orientation: A reporter such as luciferase makes a cellular process visible.

Experiment [7] deals with T4, Tyrosyl-tRNA synthetase, putative (Trypanosoma cruzi (strain CL Brener)) (UniProt Q4DSP6).
T4 sequence (whole entry): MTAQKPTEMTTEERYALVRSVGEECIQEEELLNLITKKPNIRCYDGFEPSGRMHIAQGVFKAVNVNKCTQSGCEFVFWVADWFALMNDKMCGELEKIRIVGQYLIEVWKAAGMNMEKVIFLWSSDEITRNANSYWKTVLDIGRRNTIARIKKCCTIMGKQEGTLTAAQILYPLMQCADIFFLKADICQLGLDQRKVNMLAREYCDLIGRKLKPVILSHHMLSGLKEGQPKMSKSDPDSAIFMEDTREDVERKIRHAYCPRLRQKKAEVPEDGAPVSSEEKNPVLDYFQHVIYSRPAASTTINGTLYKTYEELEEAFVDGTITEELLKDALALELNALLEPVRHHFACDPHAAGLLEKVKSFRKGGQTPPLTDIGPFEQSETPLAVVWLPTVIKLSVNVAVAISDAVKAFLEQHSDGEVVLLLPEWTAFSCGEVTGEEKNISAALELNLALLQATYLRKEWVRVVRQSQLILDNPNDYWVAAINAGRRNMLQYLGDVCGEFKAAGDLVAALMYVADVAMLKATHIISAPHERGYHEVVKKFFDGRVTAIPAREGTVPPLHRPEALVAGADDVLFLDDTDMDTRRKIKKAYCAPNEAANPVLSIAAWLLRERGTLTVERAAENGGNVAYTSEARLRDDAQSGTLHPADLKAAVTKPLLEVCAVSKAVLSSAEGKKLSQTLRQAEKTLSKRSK
The experiment can be described thus: Trypanosoma cruzi tyrosyl tRNA synthetase (TcYRS) _High Tyrosine SOP. Note: in the data most compounds retested in dose-response had high values. The experiment is classed as functional. The following applies: 30 µM.

Experiment [8] concerns the target T4, Tyrosyl-tRNA synthetase, putative (Trypanosoma cruzi (strain CL Brener)). The experiment can be described thus: Trypanosoma cruzi tyrosyl tRNA synthetase (TcYRS) SOP. The experiment is classed as functional. The following applies: 30 µM.
Experiment [9] deals with Chromo domain-containing protein 1 (Saccharomyces cerevisiae (strain ATCC 204508 / S288c) (Baker's yeast)) (UniProt P32657). The experiment can be described thus: ScCHD-1 Enzyme Inhibition Assay. Note: in the data most compounds retested in dose-response had high values. Particulars: 30 µM. Type of experiment: functional.
Sequence of Chromo domain-containing protein 1 (Saccharomyces cerevisiae (strain ATCC 204508 / S288c) (Baker's yeast)) (P32657 whole entry, the tested form may be a part): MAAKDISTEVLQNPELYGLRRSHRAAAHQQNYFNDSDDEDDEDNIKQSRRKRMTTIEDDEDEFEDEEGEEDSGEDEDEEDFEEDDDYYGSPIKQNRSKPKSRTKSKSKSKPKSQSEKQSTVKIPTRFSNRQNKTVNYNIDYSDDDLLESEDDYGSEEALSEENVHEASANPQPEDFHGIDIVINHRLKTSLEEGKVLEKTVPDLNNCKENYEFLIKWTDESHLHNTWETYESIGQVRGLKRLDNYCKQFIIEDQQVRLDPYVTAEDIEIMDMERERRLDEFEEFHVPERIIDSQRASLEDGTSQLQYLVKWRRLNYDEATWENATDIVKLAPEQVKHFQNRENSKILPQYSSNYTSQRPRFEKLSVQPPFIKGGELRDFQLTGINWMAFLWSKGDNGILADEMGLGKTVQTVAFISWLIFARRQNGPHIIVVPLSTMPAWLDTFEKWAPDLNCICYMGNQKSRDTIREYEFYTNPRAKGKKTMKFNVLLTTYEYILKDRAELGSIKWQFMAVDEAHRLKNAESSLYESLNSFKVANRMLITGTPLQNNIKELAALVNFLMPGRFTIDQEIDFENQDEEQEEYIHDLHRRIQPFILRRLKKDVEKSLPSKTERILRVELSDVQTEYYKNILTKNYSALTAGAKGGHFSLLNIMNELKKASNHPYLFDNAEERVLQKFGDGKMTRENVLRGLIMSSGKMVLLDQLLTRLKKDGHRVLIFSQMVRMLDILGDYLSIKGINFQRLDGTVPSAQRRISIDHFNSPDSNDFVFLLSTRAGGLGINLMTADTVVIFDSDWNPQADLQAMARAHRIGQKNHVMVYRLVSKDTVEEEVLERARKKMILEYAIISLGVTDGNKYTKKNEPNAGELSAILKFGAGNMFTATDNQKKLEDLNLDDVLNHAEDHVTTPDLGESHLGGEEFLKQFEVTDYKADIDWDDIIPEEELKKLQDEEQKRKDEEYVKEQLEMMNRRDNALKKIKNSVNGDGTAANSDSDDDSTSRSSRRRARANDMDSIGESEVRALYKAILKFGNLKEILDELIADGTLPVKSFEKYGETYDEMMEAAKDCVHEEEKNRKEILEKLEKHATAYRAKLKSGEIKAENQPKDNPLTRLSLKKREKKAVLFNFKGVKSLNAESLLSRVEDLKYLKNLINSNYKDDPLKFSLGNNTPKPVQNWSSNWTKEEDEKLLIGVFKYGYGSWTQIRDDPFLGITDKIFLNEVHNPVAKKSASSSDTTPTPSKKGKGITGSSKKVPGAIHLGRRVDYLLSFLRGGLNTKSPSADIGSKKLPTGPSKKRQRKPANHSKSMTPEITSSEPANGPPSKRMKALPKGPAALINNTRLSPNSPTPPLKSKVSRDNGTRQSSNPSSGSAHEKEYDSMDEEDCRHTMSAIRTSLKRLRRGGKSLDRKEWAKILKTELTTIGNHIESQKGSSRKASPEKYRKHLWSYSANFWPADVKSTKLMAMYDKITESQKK

Sequence of Sialic acid-binding Ig-like lectin 9 (Homo sapiens) (Q9Y336 whole entry): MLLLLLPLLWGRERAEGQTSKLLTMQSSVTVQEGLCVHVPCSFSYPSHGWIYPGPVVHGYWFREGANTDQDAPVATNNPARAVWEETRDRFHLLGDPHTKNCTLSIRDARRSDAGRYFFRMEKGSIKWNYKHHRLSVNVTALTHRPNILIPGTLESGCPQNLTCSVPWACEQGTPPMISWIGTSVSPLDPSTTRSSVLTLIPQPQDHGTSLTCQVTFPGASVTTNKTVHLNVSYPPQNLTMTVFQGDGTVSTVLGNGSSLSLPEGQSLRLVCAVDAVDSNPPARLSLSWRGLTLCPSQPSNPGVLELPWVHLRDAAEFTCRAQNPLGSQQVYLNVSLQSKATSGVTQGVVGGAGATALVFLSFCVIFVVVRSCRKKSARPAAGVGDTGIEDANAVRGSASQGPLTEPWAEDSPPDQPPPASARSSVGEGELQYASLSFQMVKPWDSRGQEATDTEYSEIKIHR
Sequence of Protein translocase subunit SecA (Escherichia coli (strain K12)) (P10408 whole entry): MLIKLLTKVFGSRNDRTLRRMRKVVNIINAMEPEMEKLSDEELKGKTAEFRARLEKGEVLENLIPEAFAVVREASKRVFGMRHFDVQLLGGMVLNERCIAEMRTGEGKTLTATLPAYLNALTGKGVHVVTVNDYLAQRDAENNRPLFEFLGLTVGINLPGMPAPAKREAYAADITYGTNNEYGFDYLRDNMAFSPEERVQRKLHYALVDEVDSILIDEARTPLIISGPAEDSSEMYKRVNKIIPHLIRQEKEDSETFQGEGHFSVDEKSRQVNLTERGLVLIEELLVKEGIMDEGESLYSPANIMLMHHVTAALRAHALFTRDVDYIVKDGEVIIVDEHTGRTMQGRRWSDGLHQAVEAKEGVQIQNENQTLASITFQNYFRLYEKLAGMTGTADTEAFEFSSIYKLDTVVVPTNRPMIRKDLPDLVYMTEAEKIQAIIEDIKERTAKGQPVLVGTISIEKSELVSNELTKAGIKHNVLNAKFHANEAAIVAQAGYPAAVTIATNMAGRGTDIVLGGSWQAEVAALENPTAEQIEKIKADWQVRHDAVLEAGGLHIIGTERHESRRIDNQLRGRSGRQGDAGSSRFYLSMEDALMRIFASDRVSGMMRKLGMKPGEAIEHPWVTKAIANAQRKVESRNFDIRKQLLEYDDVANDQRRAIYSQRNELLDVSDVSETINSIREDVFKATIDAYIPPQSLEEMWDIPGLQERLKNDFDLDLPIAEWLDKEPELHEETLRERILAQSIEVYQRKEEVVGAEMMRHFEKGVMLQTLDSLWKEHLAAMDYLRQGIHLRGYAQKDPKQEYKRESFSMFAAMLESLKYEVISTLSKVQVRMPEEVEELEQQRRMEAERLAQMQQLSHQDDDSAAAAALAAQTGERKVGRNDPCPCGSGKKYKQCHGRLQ

Consider `Cc1ncc2c(n1)CN(Cc1nnc(-c3occc3C)o1)CC2`, for which the Percent Effect in experiment [1] was -2.4%; in experiment [2], 18.9%; in [3], -24.9%; in experiment [4], 14.5%; with Trypanosoma cruzi, 6.04%; in experiment [5], 2.03%. In addition, the Percent Effect in [6] is 6.82%; in the experiment filed under Homo sapiens it was -0.684%; in experiment [7] it was 22.8%; in [8] it was 30.5%; in experiment [9], -8.36%.

On to `CCN(CC)C(=O)c1ccn(COc2ccccc2)n1`, for which the Percent Effect in experiment [1] is -2.87%; in experiment [2], -4%; in [3], 2.57%; in experiment [4], 5.83%; in the experiment with Trypanosoma cruzi it was 4.32%; in experiment [5], -2.99%. The Percent Effect is 8.5% in experiment [6]; 1.5% in the experiment listed under Homo sapiens; 5.29% in experiment [7]; 10.3% in experiment [8]; -0.306% in experiment [9].

On to `Cc1cc(C)n(CC2CCCN2CCCS(=O)(=O)N(C)C)n1` (stereo not given), for which the Percent Effect in [1] is -1.98%; in experiment [2], 16.2%; in experiment [3], -6.22%; in experiment [4] it was 14%; in the experiment with Trypanosoma cruzi, 5.99%; in experiment [5] it was 11.9%. Besides, the Percent Effect in experiment [6] was 13.6%; in the experiment filed under Homo sapiens, 8.21%; in [7] it was 4.76%; in experiment [8] it was 19.5%; in [9], -4.54%.

Consider `CC(C)OCCCNC(=O)CS(=O)(=O)Cc1ccc(Cl)c(Cl)c1`, for which the Percent Effect in experiment [1] was -6.75%; in [2] it was 5.2%; in [3] it was 9.19%; in experiment [4] it was -7.16%; with Trypanosoma cruzi, -5.8%; in experiment [5], -1.78%. The Percent Effect in [6] was 9.63%; in the experiment filed under Homo sapiens, 33.8%; in experiment [7], 3.88%; in experiment [8] it was 12.2%; in experiment [9] it was -5.85%.

Consider `Cc1nn(C)c(C)c1C1COCCN1C(=O)Cc1cccc(F)c1` (stereo not given), for which the Percent Effect was -0.171% in experiment [1]; 13.7% in experiment [2]; -6.33% in experiment [3]; 3.58% in experiment [4]; -3.13% in the experiment on Trypanosoma cruzi; -1.82% in [5]. Besides, the Percent Effect in experiment [6] is 17.6%; in the experiment filed under Homo sapiens it was 33.3%; in experiment [7], 1.07%; in experiment [8], 5%; in [9], -4.69%.

As for `Cc1cc(C)n(CC(=O)N2CCC(c3nc(C)no3)CC2)n1`, the Percent Effect was -2.79% in experiment [1]; 9.72% in experiment [2]; 3.9% in experiment [3]; -0.831% in experiment [4]; 2.43% in the experiment with Trypanosoma cruzi; 3.09% in experiment [5]. Also, the Percent Effect in experiment [6] was 9.3%; in the experiment listed under Homo sapiens, -22.2%; in experiment [7], 3.16%; in [8], 5.13%; in [9] it was -4.51%.

Turning to `COC(=O)CN1CC(c2nc(Cc3ccccc3)no2)C1`, the Percent Effect in [1] is -5.1%; in experiment [2], 13.7%; in experiment [3] it was -3.81%; in experiment [4] it was 14.3%; in the experiment with Trypanosoma cruzi, 2.35%; in experiment [5] it was 2.27%. Besides, the Percent Effect in [6] was 11.9%; in the experiment listed under Homo sapiens it was 12.4%; in experiment [7], 8.6%; in experiment [8] it was 15%; in experiment [9] it was -6.9%.

For the compound `CN(C)C(=O)Cc1nc(CN2CCCCC2Cn2cccn2)cs1` (stereo not given), the Percent Effect in [1] was -2.18%; in experiment [2], -2.63%; in experiment [3], 87.3%; in [4], -6.24%; with Trypanosoma cruzi, 1.07%; in experiment [5], -2.37%. Moreover, the Percent Effect in experiment [6] is 12.8%; in the experiment listed under Homo sapiens, 9.75%; in [7], 1.06%; in [8] it was -5.2%; in [9], -0.00308%.

With `Cc1nn(C)c(C)c1C1CCCN1C(=O)c1cnc2n[nH]c(C)c2c1` (stereo not given), the Percent Effect is -5.23% in [1]; 16.2% in [2]; -5.44% in experiment [3]; 13.8% in experiment [4]; 5.66% with Trypanosoma cruzi; 0.554% in experiment [5]. In addition, the Percent Effect in experiment [6] was 0%; in the experiment filed under Homo sapiens, 9.61%; in experiment [7], 4.95%; in experiment [8], 18.3%; in [9], -3.42%.

In the case of `O=C(C1=CCCC1)N1CCC[C@]2(C[C@@H](OCc3ccncc3)CO2)C1`, the Percent Effect in [1] is 1.57%; in experiment [2] it was 10.7%; in experiment [3], 4.23%; in experiment [4] it was 8.61%; in the experiment on Trypanosoma cruzi, -1.93%; in [5], -19.2%. Moreover, the Percent Effect in experiment [6] is 7.69%; in the experiment filed under Homo sapiens it was -6.85%; in [7], 5.21%; in experiment [8], 22.5%; in [9], -9.61%.
